Assay outcomes (PubChem)
aSyn 5UTR act: Activators via SNCA 5'UTR binding, MLPCN; activity score, % (tested at 7.5 µM), hits read low; 300,000 tested, 7.1% active; alpha-synuclein 5'UTR reporter, activators screen; in the data active = activity score below about -60%
* hit, by the source's call. These entries were drawn from the full list.

SMILES	aSyn 5UTR act
Cc1cc(NC(=O)COc2ccccc2)ccc1Cl	-95.8*
NC(=O)c1c(NC(=O)c2cnccn2)sc2c1CCCC2	-216.7*
Oc1c(C(c2ccccc2Cl)N2CCCC2)ccc2cccnc12 (stereo not drawn)	97.3
CC(=O)Nc1ncnc2c1c(-c1ccc(Cl)cc1)nn2C(C)(C)C	52.6
Cc1cccc(Nc2nc(-c3ccc(O)cc3O)cs2)n1	-125.9*
Cc1nc2cc(N3CCCCC3)c(NC(=O)c3ccncc3)cc2c(=O)n1Cc1ccc(Cl)cc1	61.8
O=[N+]([O-])c1cccc2ccc(/C=C/c3ccc(C(F)(F)F)cc3)nc12	-94.0*
N#Cc1ccccc1NC(=O)c1ccc(-c2ccccc2Cl)o1	-128.3*
COc1ccc2[nH]c(N=Nc3ccccc3C)c(O)c2c1	-207.4*
COc1ccc(Nc2cccc3ccccc23)cc1	-72.4*
CC(C)c1ccc(NC(=O)C2=NNC(=O)CC2)cc1	-143.2*
CSc1cccc(NC(=O)/C=C/c2ccccc2)c1	-226.2*
COCCNC(=O)c1noc2c1CCc1cc(OC)ccc1-2	-98.3*
O=C1CC(/C=C/c2ccc(Cl)cc2)=Nc2ccccc2N1	-225.7*
COc1ccc(CNC(=S)Nc2ccc(F)c(Cl)c2)cc1	-109.4*
CCc1ccc(NC(=S)NC(=O)CC(C)C)cc1	-154.0*
Cc1cccc(Nc2nc(-c3sc(C)nc3C)cs2)c1	-149.4*
Cc1cccc(N=C2NN=C(c3ccccc3F)CS2)c1C	-101.7*
COC(=O)c1nc(NC(=S)NC(=O)c2cccs2)sc1C	-80.5*
COc1cccc(N(C(=O)CCl)C(C(=O)NCCc2ccccc2)c2cccs2)c1 (stereo not drawn)	-111.8*
Cc1ccc(N=Nc2c(N)n(-c3ccccc3)[nH]c2=O)cc1	-153.9*
CN(C)c1ccc(N/C=C/C(=O)c2ccc(F)cc2)cc1	-120.0*
Fc1ccc(NC(=S)N/N=C/c2ccc(F)c(F)c2)cc1	-64.9*
CCS(=O)(=O)Nc1cccc(C2=NN(C(=O)c3ccco3)C(c3ccco3)C2)c1 (stereo not drawn)	-73.4*
COc1ccc(C(=O)COc2ccccc2N2C(=O)C3C4C=CC(C4)C3C2=O)cc1 (stereo not drawn)	-81.6*
SMILES	aSyn 5UTR act
CCn1c(SCc2nc3ccccc3s2)nnc1-c1cccs1	-160.1*
O=C(c1cc2cc([N+](=O)[O-])ccc2s1)N1CCCCC1	-70.8*
CCOc1ccc(-c2nnc(N(CC)C(=O)C3CCC3)s2)cc1	-102.4*
Cc1nnc2ccc(-c3ccc(NC(=O)c4ccco4)cc3)nn12	-253.8*
CCOc1ccc(NC(=O)c2ccc(F)cc2F)cc1	-103.3*
CC1=NN(c2ccccc2)C(=O)C1N=Nc1ccccc1 (stereo not drawn)	-222.4*
CC(C)c1[nH]nc2c1C(c1ccco1)C(C#N)=C(N)O2 (stereo not drawn)	-133.3*
Nc1ccc2nc(-c3ccc(Cl)cc3)[nH]c2c1	-175.6*
O=C(O)CCCN1C(=O)/C(=C\c2ccc(-c3nc4ccccc4s3)o2)SC1=S	-82.6*
COc1ccccc1-c1nnc(SCc2nc3ccccc3s2)n1C	-109.3*
Cc1ccccc1OCCCn1c(=O)sc2ccccc21	-129.8*
Sc1oc(-c2ccccc2)cc1C=Nc1ccccc1	-116.9*
COc1cccc(-c2cc(C(=O)N3CCCCC3C)no2)c1 (stereo not drawn)	-161.9*
Cc1cccc(-c2nc3cc([N+](=O)[O-])ccc3o2)c1	-129.6*
COc1ccc(C(=O)/C(=C/O)N=Nc2ccc(F)cc2)cc1	-64.3*
CC(C)(C)C(=O)Nc1nc2c(s1)CN(Cc1ccccc1)CC2	-92.3*
N/C(=N\OC(=O)c1cccc(F)c1)c1cccc([N+](=O)[O-])c1	-104.3*
C=C1CCC2[C@](C)(CO)[C@H](O)CC[C@@]2(C)[C@@H]1C/C=C1\C(=O)OC[C@H]1O (stereo partly drawn)	-151.1*
Cc1ccc(Nc2nc(CSc3nnc(-c4ccc(F)cc4)n3C)cs2)cc1	-144.0*
O=C(Nc1ccc2c3c(cccc13)CC2)c1ccc(Br)o1	-76.3*
COCCN=c1scc(-c2cccs2)n1/N=C(\C)c1ccco1	-153.0*
O=C(CSc1nnc(-c2ccc(C(F)(F)F)cn2)o1)Nc1cccc(Cl)c1	-191.8*
CNC(=O)NC(=O)C(C)OC(=O)c1c2c(nc3ccccc13)/C(=C/c1cccs1)CC2 (stereo not drawn)	-143.0*
COc1cccc(N/C(C)=C/C(=O)c2ccc(Br)cc2)c1	-172.0*
Clc1ccccc1-c1nc(-c2ccccc2)n[nH]1	-214.3*
SMILES	aSyn 5UTR act
N#CC1=C(SCC(=O)c2ccccc2)NC2=C(C(=O)CCC2)C1c1ccco1 (stereo not drawn)	-305.3*
O=C(/C=C/c1ccccc1)Nc1ccc(Cl)cn1	-94.9*
O=C(CCCN1CCOCC1)c1ccc2c(c1)OCCO2	-80.7*
C/C(CC(C)C)=N\NS(=O)(=O)c1ccc(C)c([N+](=O)[O-])c1	50.7
CC(C)(C)SCCNC(=O)/C=C/c1ccc(F)cc1	-67.8*
CC1(C)CC(N=c2cc(-c3ccccc3)oc3ccc(Cl)cc23)CC(C)(C)N1	99.4
O=C(CSCc1cccc(F)c1)NCc1ccccc1	-74.8*
CC(C)CCNC(=O)c1cc2c(=O)n3ccccc3nc2s1	-146.0*
Oc1ccc(Nc2nc(-c3ccc4ccccc4c3)cs2)cc1	-210.0*
CCC(=O)NC(=S)Nc1ccc(NC(=S)NC(=O)c2ccccc2)cc1	-103.9*
CCc1ccc(-c2nc(CSCC(=O)NC3CC3)c(C)o2)cc1	70.6
Cc1cc(C)c2c(N)c(C(=O)NNC(=O)c3ccccc3)sc2n1	-107.8*
CSc1ccc(/C=N/NC(=O)c2cccs2)cc1	-184.6*
CC(=O)Nc1ccc2c(c1)c1ccccc1n2C(C)=O	-64.8*
CSc1ccccc1-c1nnc(-c2ccc(Cl)cc2Cl)o1	-109.4*
COc1ccc(-c2csc(C)n2)cc1	-100.2*
Cc1ccc(N=Cc2sccc2C)cc1C	-111.4*
COc1ccc(-c2cc(C(=O)N3CCCCC3)no2)cc1OC	-111.7*
Cc1ccc(C2Nc3ccccc3-c3nc4ccccc4n32)o1 (stereo not drawn)	-104.3*
O=C(NC1CCCCC1)c1cc(-c2ccc(F)cc2)on1	-155.8*
O=C(Nc1ccccc1C(=O)N/N=C/c1ccncc1)c1ccccc1	-140.4*
O=C(Nc1ccccn1)c1ccc(-c2ccccc2)cc1	63.3
N/C(=N\OC(=O)c1ccccc1F)c1ccc([N+](=O)[O-])cc1	-151.4*
COCC(C)N=C1NN=C(c2c[nH]c3ccccc23)CS1 (stereo not drawn)	-66.2*
COc1ccc(OCCOC(=O)c2cccc(-n3cnnn3)c2)cc1	-81.3*
SMILES	aSyn 5UTR act
N/C(=N\OC(=O)c1ccc2c(c1)OCO2)c1cccc(Br)c1	-145.7*
O=[N+]([O-])c1ccc(-c2ccc(/C=N/c3c(-c4ccco4)nc4ccccn34)o2)cc1	-75.3*
O=C(N/N=C/c1ccc(OC(=O)c2cccs2)cc1)c1cccc(F)c1	-96.5*
O=C1c2ccccc2C(=O)N1CCOc1cccc(Br)c1	-71.2*
CC1CCN(c2nc3ccc(C(=O)N4CCN(Cc5ccc6c(c5)OCO6)CC4)cc3s2)CC1	-155.6*
Cc1ccc2nc(NC(=O)CN3CCOCC3)sc2c1	-106.7*
CCOc1ccc(C(=O)Nc2cccc(-c3ccc(N4CCOCC4)nn3)c2)cc1OCC	-69.2*
Cn1ncc(Cl)c(Oc2ccc(Cl)cc2)c1=O	-72.6*
S=C(Nc1ccccn1)c1ccccn1	-114.8*
O=C(N/N=C/c1cc(Br)ccc1O)c1cccc(N2CCCC2=O)c1	68.4
O=C(CSc1nnnn1-c1ccc(Cl)cc1)NC(=O)Nc1ccc2c(c1)OCCO2	-183.8*
